Reference: article PMC7862700, “An all-to-all approach to the identification of sequence-specific readers for epigenetic DNA modifications on cytosine”

Tests used:
Experiment in all cases: DAPPL (digital affinity profiling via proximity ligation, sequencing); 10 mM Tris-HCl pH 7.5, 50 mM NaCl, 1 mM DTT, 4% glycerol, room temperature, 30 min; GST-TFs on glutathione beads, 16-mer random dsDNA library, 0.1% formaldehyde crosslink after washing; high values mean tight binding
Settings in all cases: protein: recombinant; tags: N-terminal GST; dsDNA, one strand shown
FLI1 = biological target: T1, FLI1 (Homo sapiens, UniProt Q01543 1-452)
T1 sequence: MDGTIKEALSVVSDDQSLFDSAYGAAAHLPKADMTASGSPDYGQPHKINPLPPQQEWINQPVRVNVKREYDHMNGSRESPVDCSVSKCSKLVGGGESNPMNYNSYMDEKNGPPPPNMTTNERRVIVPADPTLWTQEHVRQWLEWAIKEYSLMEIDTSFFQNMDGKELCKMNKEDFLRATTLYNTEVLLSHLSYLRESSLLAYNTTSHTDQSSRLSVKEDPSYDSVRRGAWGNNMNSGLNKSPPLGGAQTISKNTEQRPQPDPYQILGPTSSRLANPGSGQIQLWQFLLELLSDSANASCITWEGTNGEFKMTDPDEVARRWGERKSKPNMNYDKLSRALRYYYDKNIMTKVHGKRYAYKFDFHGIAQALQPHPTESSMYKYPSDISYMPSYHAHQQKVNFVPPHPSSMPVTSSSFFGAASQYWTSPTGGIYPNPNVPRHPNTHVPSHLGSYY
Summary of the method: (§1)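 After expression in yeast as GST fusions, human transcription factors were bound to glutathione beads, DNA-barcoded and mixed with a tag-only sample. The pools were incubated with 200 nmole of a 16-mer random double-stranded DNA library in Tris/NaCl/DTT/glycerol buffer (30 min, room temperature), washed and crosslinked with 0.1% formaldehyde. Proximity ligation with BsaI/T4 ligase ran for 1 h at 37 °C, before PCR amplification and sequencing on an Illumina NextSeq500. Binding signal is a hexamer's read frequency for a factor divided by its frequency for the tag-only sample.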

ELK1 = biological target: T2, ELK1 (Homo sapiens, UniProt P19419 1-428)
T2 sequence: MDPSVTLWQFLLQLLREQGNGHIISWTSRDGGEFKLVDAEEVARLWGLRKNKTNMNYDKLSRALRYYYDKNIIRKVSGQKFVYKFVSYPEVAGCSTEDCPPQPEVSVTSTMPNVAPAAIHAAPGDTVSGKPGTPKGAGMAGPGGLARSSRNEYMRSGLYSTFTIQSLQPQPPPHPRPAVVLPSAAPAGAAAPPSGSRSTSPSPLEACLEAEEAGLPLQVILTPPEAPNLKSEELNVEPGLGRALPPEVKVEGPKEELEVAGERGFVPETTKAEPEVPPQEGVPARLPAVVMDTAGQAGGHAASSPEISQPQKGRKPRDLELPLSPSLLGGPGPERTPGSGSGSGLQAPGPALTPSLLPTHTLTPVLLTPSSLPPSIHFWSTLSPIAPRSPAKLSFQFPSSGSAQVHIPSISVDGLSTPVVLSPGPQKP
Summary of the method: as §1

GABPA = biological target: T3, GABPA (Homo sapiens, UniProt Q06546 1-454)
T3 sequence: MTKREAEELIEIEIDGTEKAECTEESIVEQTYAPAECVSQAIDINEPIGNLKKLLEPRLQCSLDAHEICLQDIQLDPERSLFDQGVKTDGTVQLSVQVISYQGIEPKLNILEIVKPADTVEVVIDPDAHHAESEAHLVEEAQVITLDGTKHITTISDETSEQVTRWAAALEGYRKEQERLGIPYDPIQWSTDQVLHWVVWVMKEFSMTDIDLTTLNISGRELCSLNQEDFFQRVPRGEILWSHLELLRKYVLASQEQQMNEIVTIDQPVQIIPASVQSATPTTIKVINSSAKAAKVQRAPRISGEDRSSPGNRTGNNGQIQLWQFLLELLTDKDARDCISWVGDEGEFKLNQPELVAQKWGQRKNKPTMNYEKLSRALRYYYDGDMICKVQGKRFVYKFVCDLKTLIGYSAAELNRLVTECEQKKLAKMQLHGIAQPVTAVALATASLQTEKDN
Summary of the method: as §1

ERG = biological target: T4, ERG (Homo sapiens, UniProt P11308 1-479)
T4 sequence: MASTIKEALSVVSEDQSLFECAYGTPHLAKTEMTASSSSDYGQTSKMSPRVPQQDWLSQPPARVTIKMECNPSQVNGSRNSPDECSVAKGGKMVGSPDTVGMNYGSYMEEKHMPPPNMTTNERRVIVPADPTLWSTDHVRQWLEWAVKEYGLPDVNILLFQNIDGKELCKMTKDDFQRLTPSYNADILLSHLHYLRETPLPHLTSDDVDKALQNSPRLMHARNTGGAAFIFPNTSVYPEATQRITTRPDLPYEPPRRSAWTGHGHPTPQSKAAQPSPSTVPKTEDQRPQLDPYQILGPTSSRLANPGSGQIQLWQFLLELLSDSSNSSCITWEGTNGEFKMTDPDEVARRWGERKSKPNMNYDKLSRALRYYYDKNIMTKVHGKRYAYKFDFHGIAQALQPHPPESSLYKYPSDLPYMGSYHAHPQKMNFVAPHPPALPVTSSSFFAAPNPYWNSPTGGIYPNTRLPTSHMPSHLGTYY
Summary of the method: as §1

ELF1 = ELF1 (Homo sapiens, UniProt P32519 1-619)
Summary of the method: as §1

EHF = biological target: T5, EHF (Homo sapiens, UniProt Q9NZC4 1-300)
T5 sequence: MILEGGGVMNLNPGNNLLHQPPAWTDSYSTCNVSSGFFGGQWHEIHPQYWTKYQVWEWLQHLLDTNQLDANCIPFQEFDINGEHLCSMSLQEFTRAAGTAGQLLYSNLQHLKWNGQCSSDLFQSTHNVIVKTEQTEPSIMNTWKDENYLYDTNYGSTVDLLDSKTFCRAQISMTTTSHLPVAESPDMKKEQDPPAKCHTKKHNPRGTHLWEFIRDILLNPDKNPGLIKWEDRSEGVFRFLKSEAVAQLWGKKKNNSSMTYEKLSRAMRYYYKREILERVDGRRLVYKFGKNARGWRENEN
Summary of the method: as §1

SPI1 = SPI1 (Homo sapiens, UniProt P17947 1-270)
Summary of the method: as §1

SPIB = SPIB (Homo sapiens, UniProt Q01892 1-262)
Summary of the method: as §1

ELK3 = biological target: T6, ELK3 (Homo sapiens, UniProt P41970 1-407)
T6 sequence: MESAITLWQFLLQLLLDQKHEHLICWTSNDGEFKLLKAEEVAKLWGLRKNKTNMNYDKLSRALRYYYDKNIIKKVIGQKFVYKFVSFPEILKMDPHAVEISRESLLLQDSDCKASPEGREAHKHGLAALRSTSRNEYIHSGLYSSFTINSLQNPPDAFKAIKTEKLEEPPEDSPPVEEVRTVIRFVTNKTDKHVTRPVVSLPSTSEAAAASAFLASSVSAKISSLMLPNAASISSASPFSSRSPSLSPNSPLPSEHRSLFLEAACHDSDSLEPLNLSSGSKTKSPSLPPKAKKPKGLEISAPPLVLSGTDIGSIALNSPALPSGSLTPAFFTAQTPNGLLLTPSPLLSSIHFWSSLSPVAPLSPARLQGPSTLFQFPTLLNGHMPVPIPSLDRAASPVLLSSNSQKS
Summary of the method: as §1

FEV = biological target: T7, FEV (Homo sapiens, UniProt Q99581 1-238)
T7 sequence: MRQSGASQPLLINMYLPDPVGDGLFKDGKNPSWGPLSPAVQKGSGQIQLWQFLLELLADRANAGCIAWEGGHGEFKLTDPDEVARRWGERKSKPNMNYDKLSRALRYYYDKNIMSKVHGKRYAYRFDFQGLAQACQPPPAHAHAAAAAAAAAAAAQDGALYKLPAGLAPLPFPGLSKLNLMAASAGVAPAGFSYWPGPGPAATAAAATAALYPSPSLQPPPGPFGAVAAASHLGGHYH
Summary of the method: as §1

ETV5 = ETV5 (Homo sapiens, UniProt P41161 1-510)
Summary of the method: as §1

SPIC = biological target: T8, SPIC (Homo sapiens, UniProt Q8N5J4 1-248)
T8 sequence: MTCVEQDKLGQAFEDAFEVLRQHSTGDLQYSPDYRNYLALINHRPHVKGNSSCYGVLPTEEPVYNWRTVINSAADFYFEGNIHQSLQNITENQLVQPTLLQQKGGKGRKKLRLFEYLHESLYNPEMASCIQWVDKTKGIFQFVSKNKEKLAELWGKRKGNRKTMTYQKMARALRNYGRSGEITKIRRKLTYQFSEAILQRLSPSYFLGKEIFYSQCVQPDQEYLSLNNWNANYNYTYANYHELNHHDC
Summary of the method: as §1

ELF4 = ELF4 (Homo sapiens, UniProt Q99607 1-663)
Summary of the method: as §1

ELK4 = biological target: T9, ELK4 (Homo sapiens, UniProt P28324-2 1-405)
T9 sequence: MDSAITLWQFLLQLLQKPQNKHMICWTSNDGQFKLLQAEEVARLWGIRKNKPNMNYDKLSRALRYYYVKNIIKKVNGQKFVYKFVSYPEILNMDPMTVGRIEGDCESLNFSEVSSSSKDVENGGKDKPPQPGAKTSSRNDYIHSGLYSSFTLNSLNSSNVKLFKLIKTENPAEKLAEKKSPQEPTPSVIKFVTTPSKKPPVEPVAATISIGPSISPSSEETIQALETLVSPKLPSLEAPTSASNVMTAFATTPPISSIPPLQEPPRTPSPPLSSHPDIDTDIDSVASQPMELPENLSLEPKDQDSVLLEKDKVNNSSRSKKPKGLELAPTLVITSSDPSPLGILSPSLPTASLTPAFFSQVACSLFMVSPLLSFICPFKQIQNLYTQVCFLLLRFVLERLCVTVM
Summary of the method: as §1

ETV2 = biological target: T10, ETV2 (Homo sapiens, UniProt O00321 1-342)
T10 sequence: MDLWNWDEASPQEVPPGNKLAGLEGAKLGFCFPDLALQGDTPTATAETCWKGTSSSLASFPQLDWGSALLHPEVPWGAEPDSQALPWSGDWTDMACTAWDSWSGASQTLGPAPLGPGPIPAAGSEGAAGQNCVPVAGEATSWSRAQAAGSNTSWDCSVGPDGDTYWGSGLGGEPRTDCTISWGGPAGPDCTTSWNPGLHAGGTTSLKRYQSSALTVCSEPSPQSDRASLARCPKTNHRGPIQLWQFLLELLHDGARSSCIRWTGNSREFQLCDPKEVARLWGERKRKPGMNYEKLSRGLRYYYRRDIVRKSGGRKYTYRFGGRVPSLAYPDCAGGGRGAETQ
Summary of the method: as §1

ELF3 = biological target: T11, ELF3 (Homo sapiens, UniProt P78545 1-371)
T11 sequence: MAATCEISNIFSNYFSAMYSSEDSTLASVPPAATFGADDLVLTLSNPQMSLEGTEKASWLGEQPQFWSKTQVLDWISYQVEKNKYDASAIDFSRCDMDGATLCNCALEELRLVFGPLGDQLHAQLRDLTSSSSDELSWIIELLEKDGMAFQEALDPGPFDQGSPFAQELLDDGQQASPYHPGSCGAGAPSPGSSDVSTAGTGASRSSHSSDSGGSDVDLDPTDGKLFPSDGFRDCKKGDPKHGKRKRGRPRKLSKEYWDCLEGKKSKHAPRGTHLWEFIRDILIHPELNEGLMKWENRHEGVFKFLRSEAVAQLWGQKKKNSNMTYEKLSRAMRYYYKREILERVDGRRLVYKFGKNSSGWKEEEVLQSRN
Summary of the method: as §1

ETV1 = ETV1 (Homo sapiens, UniProt P50549 1-477)
Summary of the method: as §1

Sequence of ETV5 (P41161 whole entry): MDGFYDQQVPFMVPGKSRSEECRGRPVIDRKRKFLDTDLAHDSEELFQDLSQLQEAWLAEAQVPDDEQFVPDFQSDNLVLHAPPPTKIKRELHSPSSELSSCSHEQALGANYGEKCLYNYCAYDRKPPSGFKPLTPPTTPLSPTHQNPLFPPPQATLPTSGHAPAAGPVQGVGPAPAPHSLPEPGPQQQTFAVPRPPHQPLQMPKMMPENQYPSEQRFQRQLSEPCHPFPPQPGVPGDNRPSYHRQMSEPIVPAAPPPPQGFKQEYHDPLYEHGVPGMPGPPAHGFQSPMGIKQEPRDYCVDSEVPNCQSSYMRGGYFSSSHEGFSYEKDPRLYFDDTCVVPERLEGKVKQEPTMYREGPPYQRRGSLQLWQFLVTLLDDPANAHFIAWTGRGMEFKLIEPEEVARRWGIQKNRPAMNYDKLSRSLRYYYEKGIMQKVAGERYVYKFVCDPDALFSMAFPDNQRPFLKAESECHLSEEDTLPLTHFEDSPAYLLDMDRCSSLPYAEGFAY
Sequence of ELF4 (Q99607 whole entry): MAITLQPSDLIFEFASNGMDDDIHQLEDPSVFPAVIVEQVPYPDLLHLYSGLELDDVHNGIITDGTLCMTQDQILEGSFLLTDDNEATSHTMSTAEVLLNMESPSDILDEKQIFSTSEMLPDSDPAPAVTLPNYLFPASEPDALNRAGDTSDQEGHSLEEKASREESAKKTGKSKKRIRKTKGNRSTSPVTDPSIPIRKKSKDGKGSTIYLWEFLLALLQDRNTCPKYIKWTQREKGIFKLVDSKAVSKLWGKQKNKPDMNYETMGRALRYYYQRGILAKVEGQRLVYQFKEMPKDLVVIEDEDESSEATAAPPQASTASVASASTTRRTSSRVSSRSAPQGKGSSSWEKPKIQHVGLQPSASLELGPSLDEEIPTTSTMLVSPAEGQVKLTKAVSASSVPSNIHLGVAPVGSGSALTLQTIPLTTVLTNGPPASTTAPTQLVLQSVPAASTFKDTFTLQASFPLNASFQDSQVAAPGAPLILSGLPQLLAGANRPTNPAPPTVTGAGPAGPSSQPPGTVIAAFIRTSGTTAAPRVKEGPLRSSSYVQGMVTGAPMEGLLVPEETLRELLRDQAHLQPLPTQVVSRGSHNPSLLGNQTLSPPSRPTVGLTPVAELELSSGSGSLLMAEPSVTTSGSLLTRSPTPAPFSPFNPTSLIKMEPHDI
Sequence of ELF1 (P32519 whole entry): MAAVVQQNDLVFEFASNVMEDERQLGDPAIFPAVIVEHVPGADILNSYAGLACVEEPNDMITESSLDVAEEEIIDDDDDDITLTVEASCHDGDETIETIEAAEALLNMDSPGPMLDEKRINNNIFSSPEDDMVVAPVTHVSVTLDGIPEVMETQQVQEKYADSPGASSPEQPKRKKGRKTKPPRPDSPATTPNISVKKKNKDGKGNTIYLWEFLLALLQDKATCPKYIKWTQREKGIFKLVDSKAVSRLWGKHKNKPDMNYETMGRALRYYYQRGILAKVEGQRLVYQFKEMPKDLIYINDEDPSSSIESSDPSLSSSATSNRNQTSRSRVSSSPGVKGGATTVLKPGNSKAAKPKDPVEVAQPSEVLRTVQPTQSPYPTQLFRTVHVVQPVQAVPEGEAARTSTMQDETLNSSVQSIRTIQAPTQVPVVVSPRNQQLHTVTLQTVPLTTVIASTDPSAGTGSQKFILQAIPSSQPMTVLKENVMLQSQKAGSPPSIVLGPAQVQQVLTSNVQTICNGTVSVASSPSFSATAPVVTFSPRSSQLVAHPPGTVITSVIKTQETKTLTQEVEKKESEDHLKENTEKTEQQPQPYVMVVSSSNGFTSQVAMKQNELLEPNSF
Sequence of ETV1 (P50549 whole entry): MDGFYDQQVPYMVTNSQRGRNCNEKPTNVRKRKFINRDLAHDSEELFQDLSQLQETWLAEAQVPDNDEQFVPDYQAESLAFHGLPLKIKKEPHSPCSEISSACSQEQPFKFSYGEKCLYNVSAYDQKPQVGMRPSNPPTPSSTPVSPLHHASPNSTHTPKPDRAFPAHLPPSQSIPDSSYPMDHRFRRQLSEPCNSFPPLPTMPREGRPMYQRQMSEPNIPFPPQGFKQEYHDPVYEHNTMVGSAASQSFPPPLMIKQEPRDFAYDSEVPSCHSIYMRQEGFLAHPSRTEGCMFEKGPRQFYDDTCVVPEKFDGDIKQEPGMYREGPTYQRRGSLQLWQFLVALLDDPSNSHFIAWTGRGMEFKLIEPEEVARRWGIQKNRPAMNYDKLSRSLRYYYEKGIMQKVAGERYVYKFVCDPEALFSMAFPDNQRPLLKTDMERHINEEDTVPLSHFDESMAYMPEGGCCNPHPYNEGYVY
Sequence of SPIB (Q01892 whole entry): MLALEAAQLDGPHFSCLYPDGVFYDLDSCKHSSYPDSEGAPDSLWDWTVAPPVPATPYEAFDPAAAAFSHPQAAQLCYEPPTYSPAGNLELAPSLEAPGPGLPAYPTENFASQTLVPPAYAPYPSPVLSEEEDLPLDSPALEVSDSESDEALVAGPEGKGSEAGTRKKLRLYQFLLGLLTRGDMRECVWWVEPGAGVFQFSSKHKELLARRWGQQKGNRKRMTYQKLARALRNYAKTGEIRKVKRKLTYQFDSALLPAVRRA

Sequence: CGACGT
- binding signal (FLI1): 1.23 fold enrichment (6-mer frequency, TF over GST control)
- binding signal (ELK1): 1.09 fold enrichment (6-mer frequency, TF over GST control)
- binding signal (GABPA): 1.22 fold enrichment (6-mer frequency, TF over GST control)
- binding signal (ERG): 1.06 fold enrichment (6-mer frequency, TF over GST control)
- binding signal (ELF1): 1.11 fold enrichment (6-mer frequency, TF over GST control)
- binding signal (EHF): 1.14 fold enrichment (6-mer frequency, TF over GST control)
- binding signal (SPI1): 1.08 fold enrichment (6-mer frequency, TF over GST control)
- binding signal (SPIB): 1 fold enrichment (6-mer frequency, TF over GST control)
- binding signal (ELK3): 1.07 fold enrichment (6-mer frequency, TF over GST control)
- binding signal (FEV): 1.09 fold enrichment (6-mer frequency, TF over GST control)
- binding signal (ETV5): 1.12 fold enrichment (6-mer frequency, TF over GST control)
- binding signal (SPIC): 1.05 fold enrichment (6-mer frequency, TF over GST control)
- binding signal (ELF4): 1.21 fold enrichment (6-mer frequency, TF over GST control)
- binding signal (ELK4): 1.15 fold enrichment (6-mer frequency, TF over GST control)
- binding signal (ETV2): 1.49 fold enrichment (6-mer frequency, TF over GST control)
- binding signal (ELF3): 1.09 fold enrichment (6-mer frequency, TF over GST control)
- binding signal (ETV1): 1.05 fold enrichment (6-mer frequency, TF over GST control)

Sequence: ACCCAC
- binding signal (FLI1): 1.28 fold enrichment (6-mer frequency, TF over GST control)
- binding signal (ELK1): 1.24 fold enrichment (6-mer frequency, TF over GST control)
- binding signal (GABPA): 1.35 fold enrichment (6-mer frequency, TF over GST control)
- binding signal (ERG): 1.1 fold enrichment (6-mer frequency, TF over GST control)
- binding signal (ELF1): 1.13 fold enrichment (6-mer frequency, TF over GST control)
- binding signal (EHF): 1.21 fold enrichment (6-mer frequency, TF over GST control)
- binding signal (SPI1): 1.18 fold enrichment (6-mer frequency, TF over GST control)
- binding signal (SPIB): 1.07 fold enrichment (6-mer frequency, TF over GST control)
- binding signal (ELK3): 1.24 fold enrichment (6-mer frequency, TF over GST control)
- binding signal (FEV): 1.22 fold enrichment (6-mer frequency, TF over GST control)
- binding signal (ETV5): 1.15 fold enrichment (6-mer frequency, TF over GST control)
- binding signal (SPIC): 1.23 fold enrichment (6-mer frequency, TF over GST control)
- binding signal (ELF4): 1.23 fold enrichment (6-mer frequency, TF over GST control)
- binding signal (ELK4): 1.21 fold enrichment (6-mer frequency, TF over GST control)
- binding signal (ETV2): 1.19 fold enrichment (6-mer frequency, TF over GST control)
- binding signal (ELF3): 1.33 fold enrichment (6-mer frequency, TF over GST control)
- binding signal (ETV1): 1.17 fold enrichment (6-mer frequency, TF over GST control)
